RMI-FANCM inh: RMI-FANCM interaction inhibition; Fluorescence polarization, RMI core complex with F-MM2 peptide; stronger effect = lower value; FP signal (polarization) at 33 µM; actives 0.58% (n = 70,000); in the data active = FP signal below about 40
Starred values were filed as active, the others as inactive; ! = repeats disagree. This is one part of a sample in which hits are shown more often than they occur.

SMILES	RMI-FANCM inh
O=C(Cc1cccs1)N1CCN(Cc2nc(-c3ccc(F)cc3)cs2)CC1	63
Cc1cccc(NC(=O)c2cccn(Cc3ccc(Br)cc3)c2=O)c1C	50
Cc1nc2ccc(NC(=O)C(C)(C)C)cc2c(=O)n1-c1ccc(Cl)cc1	60
NC(=Nc1ccc(F)c(F)c1)N[N+](=O)[O-]	52
O=C(Nc1ccccc1F)N1CCC2(CC1)OCCO2	64
CC[C@@]1(O)C[C@H](O[C@H]2C[C@H](N(C)C)[C@H](O)[C@H](C)O2)c2c(cc3c(c2O)C(=O)c2c(O)cccc2C3=O)[C@H]1C(=O)OC	79
O=C1C=CC(=O)c2c(O)cccc21	-18*
Cc1c([N+](=O)[O-])cc2c(c1[N+](=O)[O-])C(C)(C)CC2(C)C	53
NC(N)=N/N=C\C=N/N=C(N)N	54
CS(=O)(=O)c1ccccc1C(=O)Nc1ccc(Cl)cc1C(=O)c1ccccc1	52
O=C(Nc1ccncc1)c1cccn(Cc2ccccc2F)c1=O	55
CC[C@@]1(O)C[C@H](O)c2c(cc3c(c2O)C(=O)c2c(O)ccc(O)c2C3=O)[C@H]1C(=O)OC	26*
Cc1nc(CCl)cs1	64
CCNC(=S)N1CCCCC1c1cccnc1 (stereo unspecified)	59
N#CC(C#N)=Cc1c[nH]c2ccccc12	62
NCCc1cc(O)c(O)cc1O	59
O=C(/C=C/c1ccccc1)Nc1ccc(Br)cc1C(=O)c1ccccc1Cl	55
CCOC(=O)C1=C(N)Oc2c(c(=O)oc3ccccc23)C1c1ccccc1Cl (stereo unspecified)	54
N#CC1(N2CCOCC2)CCCC1	67
CC(C)(O)[C@@H]1[C@H]2OC(=O)[C@@H]1[C@]1(O)C[C@H]3O[C@]34C(=O)O[C@H]2[C@]14C	53
COc1ccc2c3c([nH]c2c1)C(C)=NCC3	35*!
O=C1NC(=S)NC(=O)C1=Cc1ccc(-c2ccc(SC(F)F)cc2)o1	61
CCN(CC)C(=O)N[C@H]1C=C2c3cccc4[nH]cc(c34)C[C@H]2N(C)C1	20*
NC(Cc1cc(O)c(O)cc1O)C(=O)O (stereo unspecified)	-4*
CC1=NCCc2c1[nH]c1cc(O)ccc21	64
SMILES	RMI-FANCM inh
CC(C)(O)[C@@H]1[C@H]2OC(=O)[C@@H]1[C@]1(O)C[C@H]3O[C@]34C(=O)O[C@H]2[C@]14C (tested in a mixture with another compound)	30*
CCN(CC)C(=O)N[C@@H]1C[C@@H]2c3cccc4[nH]cc(c34)C[C@H]2N(C)C1	52
CC(=O)O[C@@H]1C[C@@]2(C)[C@H](c3ccoc3)C[C@H]3O[C@]32[C@]2(C)C(=O)C(O)=C3C(C)(C)C(=O)C=C[C@]3(C)C12 (stereo partly specified)	61
CC(C)(C)NCC(O)c1cc(Cl)c(N)c(Cl)c1 (stereo unspecified)	4*!
CC(C)=CCCC1(C)C=Cc2c(O)c3c(c(CC=C(C)C)c2O1)OC12C(=CC4CC1C(C)(C)OC2(C/C=C(/C)C(=O)O)C4O)C3=O (stereo unspecified)	54
O=C1c2ccccc2C(=O)c2ccccc21	58
Cc1ccc(C)c2sc(N3CCN(C)CC3)nc12	52
O=c1oc2ccccc2c(O)c1C(C[N+](=O)[O-])c1c[nH]c2ccccc12 (stereo unspecified)	63
CC[C@@]1(O)C[C@H](O[C@H]2C[C@H](N(C)C)[C@H](O)[C@H](C)O2)c2c(cc3c(c2O)C(=O)c2c(O)ccc(O)c2C3=O)[C@H]1C(=O)OC	55
CCN1CCN(C(=O)Cc2cccc3ccccc23)CC1	53

Bioassay records: PubChem, Small Molecule Screening Facility, UW Madison
